Source: PubChem BioAssay
Most compounds without a hit are left out; they make up all but 8% or so of the library.
LASV entry inh – qHTS for Inhibitors of binding or entry into cells for Lassa Virus; 1.2% of 300,000 active; Potency, µM (doses to about 37.9 µM), without a hit: at the top dose activity change, negative = inhibition, hits mostly inhibitors; Lassa virus pseudotype entry inhibition, cell reporter; calls by dose curve; tested in HEK293 cells; further: potency means the concentration at half of the fitted maximal effect; on the % scale 0 is the no-effect control and ±100 the full control effect; nearly all actives have a fitted effect of over 50% in size
HCMV antiviral – qHTS Assay for inhibitors of the human cytomegalovirus (HCMV) | HFF cells, HCMV-luciferase reporter, 72 h; stronger effect = lower value | activity change, negative = inhibition, % at 57.5 µM | 4.5% of 410,000 active | AID 1259415, 2018; in the data active means activity change below about -60%; inconclusive means no clear call, values can overlap the other calls; inactive means above about -39%; further: on the % scale 0 is the no-effect control and ±100 the full control effect
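Inhibition of viral replication was scored as loss of reporter luminescence in HFFs infected with HCMV-luciferase (MOI 1 PFU/cell) for 72 h; compounds tested at 2 doses, normalized to buffer and Salinomycin controls.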
SARS PLpro yeast – qHTS of Yeast-based Assay for SARS-CoV PLP; S. cerevisiae expressing SARS-CoV PLpro, growth rescue; Potency, µM (top dose mostly 32.9 µM), for the others: top-dose activity, positive = growth rescue, most hits filed as activators; 0.19% of 330,000 active; AID 485353, 2010; calls by dose curve; further: potency means the concentration at half of the fitted maximal effect; 0% is about no effect; nearly all actives have a fitted effect of over 55% in size
Marburg entry inh – qHTS for inhibitors of binding or entry into cells for Marburg Virus | Marburg virus pseudotyped entry inhibition, cell reporter | 1.8% of 300,000 active | Potency, µM (series often up to 37.8 µM), for inactives: at the highest dose activity change, negative = inhibition, actives largely listed as inhibitors; calls by dose curve; tested in HEK293 cells; further: potency means the concentration at half of the fitted maximal effect; on the % scale 0 is the no-effect control and ±100 the full control effect
FMDV antiviral – High Throughput Screening for Foot and Mouth Disease Virus Antivirals; FMDV antiviral cell-based qHTS; 1.2% of 410,000 active; AID 1159524, 2015; Potency, µM (highest dose often 57.9 µM), inactives show at the highest dose activity change, negative = inhibition, most hits filed as inhibitors; calls by dose curve; tested in HEK293T cells; further: read-out not given here; potency means the concentration at half of the fitted maximal effect; on the % scale 0 is the no-effect control and ±100 the full control effect; nearly all actives have a fitted effect of over 45% in size
HCV inhibitor – qHTS Assay for Inhibitors of Hepatitis C Virus (HCV) | Huh7.5.1 HCVcc-Cre infection, luciferase reporter, 44 h | Potency, µM (series often up to 41.8 µM), for inactives: at the highest dose activity change, negative = inhibition, most hits filed as inhibitors | 3.4% of 340,000 active | AID 651820, 2012; active means well fitted inhibition curve with a large enough effect; inconclusive means small, poorly fitted or top-dose-only effect, or another doubt; inactive means no such curve, though single readings can be large or run the other way; further: potency means the concentration at half of the fitted maximal effect; on the % scale 0 is the no-effect control and ±100 the full control effect
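Infectious HCV cell culture screen: compound-treated cells (1,000/well, pre-plated 4 h) are infected with HCVcc-Cre at roughly 0.5 moi and grown 44 h. Infection is quantified by luciferase signal after 15 min substrate incubation at room temperature.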
* marks the source's active call; other numbers are inactive results; ? = inconclusive; . = no result given; ! = a repeat was not active; [ ] = dose if it differs, or a comment.

SMILES	LASV entry inh	HCMV antiviral	SARS PLpro yeast	Marburg entry inh	FMDV antiviral	HCV inhibitor
CC1=C(c2ccc(C(C)C)cc2)S(=O)(=O)N=C1N1CCN(C(=O)c2ccco2)CC1	-2%[46.1 µM]	-21	24%	9%[46.1 µM]	?	-8%
CCc1ccc(NC(=O)c2ccc(F)c(S(=O)(=O)NC3CCCCCC3)c2)cc1	?	-79*	.	.	6%	.
CCOC(=O)c1c(CSC(=N)N)n(-c2ccc(Br)cc2)c2cc(Br)c(OC(C)=O)cc12	?	-38	-28%	13µM*	-18%	?
CN1/C(=C/C(=S)NC(=O)C2(C)CC2(Cl)Cl)C(C)(C)c2ccccc21 (stereo not drawn)	13%[46.1 µM]	-69*	22%	?	-23%	?
CCN(CC)Cc1cc(Nc2ccnc3cc(Cl)ccc23)ccc1O	.	-28	-9%	.	-17%	7.9µM*
COc1cc(C2CC(=O)Nc3ccc4ccccc4c32)ccc1OC(=O)C(C)C (stereo not drawn)	-4%[46.1 µM]	-1	.	-12%[46.1 µM]	-19%	.
COc1ccccc1N1CCN(C(=O)COc2cc(C)ccc2C)CC1	?	-3	-8%	?	-24%	-1%
Cc1ccc(C)n1-c1ccc(C(=O)NC2CCN(Cc3ccccc3)CC2)cc1	?	-62*	-3%	?	?	?
CN(C)CCCn1c(SCC(=O)N2c3ccccc3Sc3ccccc32)nc2ccccc2c1=O	?	-99*	-4%	?	?	13µM*
N#C/C(=C(/O)COC(=O)COc1cccc(Br)c1)c1nc2ccccc2[nH]1	.	-78*	0%	.	-28%	1%
CC1=C(C(=O)Nc2cccnc2)C(c2ccc(F)cc2)n2nc(SCc3ccccc3)nc2N1 (stereo not drawn)	1%[46.1 µM]	-14	.	20%[46.1 µM]	-20%	.
CC(C)COCC(CN(Cc1ccccc1)c1ccccc1)N1CCCC1 (stereo not drawn)	13%	-67*	-1%	?	?	4%
CN1CCCC1CCNS(=O)(=O)c1ccc(Br)cc1 (stereo not drawn)	-10%	-16	20%	?	-18%	10µM*
CC(=O)NS(=O)(=O)c1ccc(N=c2ssc3c2-c2cc(C)c(C)cc2NC3(C)C)cc1	?	-39	4%	?	-22%	?
CCCC(C)(C)C(=O)N1CCC1(C)C(=O)Nc1ccc2c(c1)OCCO2 (stereo not drawn)	.	-66*	.	.	-6%	.
C#Cc1ccc([C@H]2C=C(C(=O)OCC=C)O[C@@H](OCCCCO)C2)cc1	.	-67*	.	.	-8%	11%
COc1ccc(NC(=O)C2CCCN(c3nnc(C)c4c(C)n(-c5ccccc5)nc34)C2)cc1Cl (stereo not drawn)	?	-90*	.	.	-28%	.
COC(=O)CN1[C@@]2(C#N)CCCC[C@@H]2C[C@H]2CCCC[C@]21C#N	.	.	.	15%	.	.
O=C(CSc1nc2c(sc3ccccc32)c(=O)n1CCCN1CCOCC1)NC1CCCC1	-3%	-20	1%	8.2µM*	27%	11%
O=C(c1cn(C2CCCN(Cc3cccc(Oc4ccccc4)c3)C2)nn1)N1CCCC1 (stereo not drawn)	.	.	.	.	1%	.
Cc1[nH]nc(-c2ccc(OCc3cnn(-c4ccccc4)c3)c(C)c2O)c1Oc1ccccc1	?	32	-2%	-31%	?	-29%
COc1ccc(S(=O)(=O)N2CCCCCC2)cc1N(C)S(=O)(=O)c1ccc(C)cc1	?	-77*	-18%	?	-2%	?
CCC(=O)N1CCc2cc(Br)cc(S(=O)(=O)CCC(=O)N3CCN(c4cc(C)ccc4C)CC3)c21	-1%[46.1 µM]	10	.	?	-3%	.
CC(=O)OC[C@H]1O[C@H](CC=NO[C@@H](C)CN2CCCc3nc(C)c(C)cc32)C=C[C@@H]1OC(C)=O	.	.	.	9%[14.2 µM]	.	.
N#C/C(=C\c1ccc(OCc2ccc(F)cc2)cc1)C(=O)Nc1cccc(C(=O)O)c1	.	-75*	1%	.	45%	34%
SMILES	LASV entry inh	HCMV antiviral	SARS PLpro yeast	Marburg entry inh	FMDV antiviral	HCV inhibitor
C[C@@]12CCOC13C=CC(=O)C=C3CC[C@H]2O (stereo partly drawn)	.	-13	.	.	.	.
Cc1ccccc1C(=O)Nc1nc2c(s1)CC(C(C)(C)C)CC2 (stereo not drawn)	?	-66*	.	7%[46.1 µM]	-11%	.
COc1cccc(NC(=O)c2ccc(-c3nc(COc4ccccc4)c(C)o3)cc2)c1	1%[46.1 µM]	-66*	.	.	?	.
c1ccc(Cc2ccc(OCCCNC3CCCC3)cc2)cc1	.	.	1%	.	.	.
COc1ccc(/C(C)=N/NC(=S)NCCc2ccccc2)cc1	?	-114*	0%	?	-18%	-12%
O=C(Nc1ccc(Cl)cc1)c1ccc2c(=O)n3c(nc2c1)CCCCC3	.	-21	6%	.	0%	?
CNC[C@H](CC1CCCCC1)NC[C@H](Cc1ccccc1)NCCC12CC3CC(CC(C3)C1)C2	.	-105*	-7%	.	32µM*	1%[8.37 µM]
Cn1nc(-c2ccc(N3CCCCC3)c(NC(=O)c3ccco3)c2)c2ccccc2c1=O	?	-29	2%	?	0%	7.1µM*!
C=CCn1cccc(C(=O)Nc2ccc(SC)cc2)c1=O	.	.	-7%	.	-10%	?
CC1CCCN(CCCNC(=O)c2ccc3c(c2)N(Cc2cccc(Cl)c2)C(=O)c2ccccc2S3(=O)=O)C1 (stereo not drawn)	?	-25	.	.	11%	.
Cc1ccc(Cl)cc1-n1c(=O)cc(N2CCN(c3ccccc3)CC2)[nH]c1=O	-6%[46.1 µM]	?	.	.	-10%	.
CN1/C(=C\C(=O)CSc2cccc[n+]2[O-])C(C)(C)c2ccccc21	-2%	-16	?	-9%[46.1 µM]	0%	?
CCC(C(=O)Nc1ccc(C(C)=O)cc1)n1c(C)c2cnn(-c3ccccc3)c(=O)c2c1C (stereo not drawn)	-1%[46.1 µM]	-3	.	-8%[46.1 µM]	-20%	.
Cc1c(C(=O)N(C)C)sc2nc(-c3ccccn3)[nH]c(=O)c12	19%	47	1%	12%	23%	-12%
CCc1cccc(C)c1NC(=O)COCc1cc(-c2ccc3c(c2)OCO3)on1	13%[46.1 µM]	-26	.	.	?	.
Cc1cc(NC(=O)c2cccc(S(=O)(=O)N3CCCC3)c2)no1	-11%[14.3 µM]	4	-1%	-1%	12%	11%
CC(=O)c1cccc(NC(=O)c2nc3ccccc3n(C)c2=O)c1	2%[46.1 µM]	84	.	?	26%	.
COC(=O)CC1=C(C(=O)OC)[C@H](c2ccc3c(c2Cl)OCO3)C(C#N)=C(N)O1	.	.	.	7%	.	.
CC(/C=N/NC(=O)c1cc(C(C)(C)C)[nH]n1)=C\c1ccccc1	?	2	-1%	?	-22%	14µM*
N#CCc1ccc(NC(=O)c2ccc(CN3CCc4ccccc4C3)cc2)cc1	.	-22	0%	.	?	2µM*
Cc1cc[n+](CC[n+]2ccc(C)cc2)cc1	.	-21	0%	.	5%	20%
